This is a sample that favours compounds with a hit; in the whole collection about 6.7% have one here.
T cruzi growth-1 – inhibitors of T. cruzi proliferation. T. cruzi beta-gal in NIH3T3, GalScreen luminescence, 90 h. inhibition, % at 8.34 µM. actives 5.9% (n = 77,000). AID 624255;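 active means mean inhibition above about 93%, with at least 55% of replicates each passing it, limit read from the data, passing the limit was not always enough; inconclusive means only one of those two conditions holds; inactive means neither condition holds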
C diff HTS – blocks growth of Clostridium difficile | Clostridium difficile clinical isolate growth, OD600, 24 h; hits give low values | growth activity, negative = inhibition, % at 16 µg/mL (by protocol) | actives 0.25% (n = 86,000) | AID 1259249;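 active means mean growth activity at or below -80% and every replicate also at or below -80%; inconclusive means mean at or below -80% but some replicate above -80%; inactive means mean growth activity above -80%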;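 further: 0% = DMSO wells and -100% = levofloxacin 16 µg/mL wells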
Pf Dd2 inh – inhibitors of Plasmodium falciparum Dd2 growth; P. falciparum Dd2 growth, SYBR Green, 72 h; hits give low values; activity change, % at 10 µM; actives 2.3% (n = 94,000); AID 1159554; in the data active means activity change below about -80%; inconclusive means no clear call, values can overlap the other calls
T cruzi growth-2 – Trypanosoma cruzi proliferation inhibition. actives 72% (n = 5,600). shares compounds with T cruzi growth-1. T. cruzi beta-gal in NIH3T3, GalScreen luminescence, 90 h. inhibition, % at 8.35 µM. AID 651739;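 active means mean replicate inhibition above about 95% and at least 55% of replicates individually reaching it, limit read from the data; inconclusive means only one of the two criteria is met; inactive means neither criterion is met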
T cruzi growth-3 – inhibitors of T. cruzi proliferation; actives 21% (n = 5,600); shares compounds with T cruzi growth-1; inhibition, % at 2.09 µM; T. cruzi beta-gal in NIH3T3, GalScreen luminescence, 90 h; AID 651740;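 active means mean inhibition above about 95%, with at least 55% of replicates also reaching it, limit read from the data; inconclusive means meets just one of the two conditions; inactive means meets neither condition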;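 further: plate controls were neutral control median for no effect and positive control median for full effect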
3T3 cytotox – NIH/3T3 (mouse) viability loss; shares compounds with T cruzi growth-1; NIH/3T3 viability, CellTiter-Glo ATP luminescence, 90 h; cytotoxicity (signal decrease), % at 8.35 µM; actives 14% (n = 5,600);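 active means mean signal decrease across replicates above about 35% based on untreated-well scatter, with enough replicates individually passing, limit read from the data; inconclusive means no rule stated though some were filed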;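 further: 0% = median of neutral control wells and 100% = median of positive control wells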
3T3 cytotox 2 – cytotoxicity in mouse NIH/3T3 fibroblasts; inhibition, % at 24.9 µM; shares compounds with T cruzi growth-1; NIH/3T3 viability, CellTiter-Glo ATP luminescence, 90 h; actives 56% (n = 5,600); AID 651744;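 active means mean loss of cell viability signal at or above a set limit, and enough replicates individually reaching it; inconclusive means meets only the mean limit or only the replicate share; inactive means meets neither condition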;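 further: 0% = median of neutral control wells and 100% = median of positive control wells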
Numbers without * were called inactive.

What do the screens show for `O=C(c1ccc(F)cc1)N1CC(=O)N2[C@@H](CO)[C@H](c3ccc(-c4cccnc4)cc3)[C@@H]2C1`?
C diff HTS: 4; Pf Dd2 inh: 12

What do the screens show for `Cc1ccc(S(=O)(=O)NCC[C@H]2CC[C@H](NC(=O)c3cnccn3)[C@@H](CO)O2)cc1`?
T cruzi growth-1: 87; Pf Dd2 inh: -9

How did Cc1noc(C)c1S(=O)(=O)Nc1ccc2c(c1)C(=O)N([C@@H](C)CO)C[C@@H](C)[C@H](CN(C)Cc1ccc(C(F)(F)F)cc1)OCCCC[C@@H](C)O2 do in these assays?
T cruzi growth-1: 108*; Pf Dd2 inh: -46; T cruzi growth-2: 103*; T cruzi growth-3: 116*; 3T3 cytotox: -51; 3T3 cytotox 2: 105*

Results for N#C[C@H]1[C@H](c2ccc(C#Cc3ccc(F)cc3)cc2)[C@H](CO)N1C(=O)C1CCC1 ?
T cruzi growth-1: 99*; C diff HTS: -14; Pf Dd2 inh: -46; T cruzi growth-2: 112*; T cruzi growth-3: 72; 3T3 cytotox: 11; 3T3 cytotox 2: 83*

What do the screens show for `C[C@@H]1CN([C@@H](C)CO)C(=O)c2cc(C3=CCCCC3)cnc2O[C@@H]1CN(C)Cc1cccc(F)c1`?
T cruzi growth-1: 112*; C diff HTS: 16; Pf Dd2 inh: -1; T cruzi growth-2: 98*; T cruzi growth-3: 54; 3T3 cytotox: 4; 3T3 cytotox 2: 44*

What do the screens show for `COc1cccc(-c2ccc3c(c2)O[C@H](CN(C)Cc2ccncc2)[C@H](C)CN([C@@H](C)CO)S3(=O)=O)c1`?
C diff HTS: -9; Pf Dd2 inh: -15

What do the screens show for `C[C@@H]1CN([C@H](C)CO)C(=O)c2cc(/C=C/c3ccccc3)cnc2O[C@H]1CN(C)C(=O)Cc1cccnc1`?
C diff HTS: 1; Pf Dd2 inh: -17

How did CN1c2ccc(-c3ccccc3)cc2[C@H]2[C@H](CCN2C(=O)c2ccncc2)[C@H]1CO do in these assays?
T cruzi growth-1: 103*; C diff HTS: -9; Pf Dd2 inh: 14; T cruzi growth-2: 107*; T cruzi growth-3: 48; 3T3 cytotox: 18; 3T3 cytotox 2: 11

What do the screens show for `O=C1CN(S(=O)(=O)Cc2ccccc2)C[C@@H]2[C@H](c3ccc(C#Cc4cccnc4)cc3)[C@@H](CO)N12`?
C diff HTS: -5; Pf Dd2 inh: -39

How did C[C@H]1CCCCO[C@H](CN(C)S(=O)(=O)c2ccc(Cl)cc2)[C@@H](C)CN([C@@H](C)CO)C(=O)c2cc(NC(=O)Cc3ccccc3)ccc2O1 do in these assays?
T cruzi growth-1: 112*; C diff HTS: 8; Pf Dd2 inh: -81*; T cruzi growth-2: 103*; T cruzi growth-3: 84; 3T3 cytotox: 1; 3T3 cytotox 2: -3

What do the screens show for `COc1ccccc1-c1ccc2c(c1)[C@H]1[C@H](CCN1C(=O)C1CC1)[C@H](CO)N2`?
T cruzi growth-1: 88; C diff HTS: -1; Pf Dd2 inh: -3

What do the screens show for `C[C@@H]1CN([C@H](C)CO)S(=O)(=O)c2ccc(-c3ccc(F)cc3)cc2O[C@@H]1CN(C)Cc1cccc(F)c1`?
T cruzi growth-1: 74; C diff HTS: 29; Pf Dd2 inh: -8

What do the screens show for `COc1ccc(CN(C)C[C@H]2OCCCC[C@H](C)Oc3ccc(NC(=O)C4CCCCC4)cc3C(=O)N([C@@H](C)CO)C[C@H]2C)cc1`?
T cruzi growth-1: 102*; C diff HTS: 2; Pf Dd2 inh: -48; T cruzi growth-2: inconclusive; T cruzi growth-3: 71; 3T3 cytotox: -2; 3T3 cytotox 2: 27*

What do the screens show for `C[C@H](CO)N1C[C@H](C)[C@H](CN(C)Cc2ccccn2)Oc2ncc(C#C[C@@H](C)O)cc2C1=O`?
T cruzi growth-1: -36; C diff HTS: 1; Pf Dd2 inh: -6

How did C[C@H]1CN([C@@H](C)CO)S(=O)(=O)c2ccc(C#CCN(C)C)cc2O[C@H]1CN(C)C(=O)C1CCCCC1 do in these assays?
C diff HTS: 3; Pf Dd2 inh: -25

Results for CN1C(=O)c2cc(NC(=O)Cc3cccs3)ccc2OC[C@H]2O[C@@H](CC(=O)N[C@H]3CCN(Cc4ccccc4)C3)CC[C@H]21 ?
T cruzi growth-1: 75; C diff HTS: -2

Results for C/C=C/c1ccc([C@H]2[C@@H](CO)N(S(C)(=O)=O)[C@H]2CN(CC)C(C)=O)cc1 ?
C diff HTS: -4; Pf Dd2 inh: 8

Results for COc1ccc(S(=O)(=O)N(C)C[C@@H]2Oc3c(NC(=O)c4nc5ccccc5s4)cccc3C(=O)N([C@H](C)CO)C[C@@H]2C)cc1 ?
T cruzi growth-1: 112*; C diff HTS: 3; Pf Dd2 inh: -41; T cruzi growth-2: 99*; T cruzi growth-3: 111*; 3T3 cytotox: 38*; 3T3 cytotox 2: 51*

What do the screens show for `C[C@H](O)C#Cc1cnc2c(c1)C(=O)N([C@@H](C)CO)C[C@@H](C)[C@H](CN(C)C(=O)Cc1ccccn1)O2`?
T cruzi growth-1: 4; C diff HTS: -7; Pf Dd2 inh: 52

Results for CNC[C@H]1Oc2ncc(-c3cccc(C(=O)N(C)C)c3)cc2C(=O)N([C@H](C)CO)C[C@H]1C ?
C diff HTS: -6; Pf Dd2 inh: -4

Results for C[C@@H]1CCCCO[C@@H](CN(C)C(=O)Nc2ccc(C(F)(F)F)cc2)[C@H](C)CN([C@@H](C)CO)C(=O)c2cc(NS(=O)(=O)c3ccccc3)ccc2O1 ?
T cruzi growth-1: inconclusive; C diff HTS: 7; Pf Dd2 inh: -17; T cruzi growth-2: 96*; T cruzi growth-3: 113*; 3T3 cytotox: 15; 3T3 cytotox 2: 14

Results for C[C@@H]1CCCCO[C@H](CN(C)CC2CC2)[C@@H](C)CN([C@@H](C)CO)C(=O)c2cc(NS(=O)(=O)c3ccc(F)cc3)ccc2O1 ?
T cruzi growth-1: 59; C diff HTS: 0; Pf Dd2 inh: -47

Results for O=C(Nc1cc(F)ccc1F)N1CCCCN2[C@H](CO)[C@@H](c3ccc(-c4ccncc4)cc3)[C@@H]2C1 ?
T cruzi growth-1: 88; C diff HTS: 13; Pf Dd2 inh: -16

How did O=C(C[C@@H]1CC[C@H](NC(=O)CC2CC2)[C@H](CO)O1)NCc1ccc(Cl)cc1 do in these assays?
T cruzi growth-1: -56; Pf Dd2 inh: -10

What do the screens show for `Cc1cccc(S(=O)(=O)N2CCCCN3[C@H](CO)[C@@H](c4ccc(C#C[C@H](C)O)cc4)[C@H]3C2)c1`?
T cruzi growth-1: inconclusive; C diff HTS: 7; Pf Dd2 inh: -24; T cruzi growth-2: 80; T cruzi growth-3: 25; 3T3 cytotox: 9; 3T3 cytotox 2: 33*

Results for C[C@@H]1CCCCO[C@H](CN(C)Cc2ccncc2)[C@@H](C)CN([C@@H](C)CO)C(=O)c2cc(NS(=O)(=O)c3cccs3)ccc2O1 ?
T cruzi growth-1: 9; C diff HTS: 2; Pf Dd2 inh: -18
